Reference: PubChem BioAssay AID1159580 (chemical genetic matrix, 2015)
Where “and” joins values, the source holds several entries; their conditions need not be identical. Identical values can stand only once. The whole screen tested about 5,500 compounds, of which about 2,000 (36%) were called active. Inconclusive results (about 18%) are left out. No stated cut-off is given here; in the data, active means normalized growth mostly below about 0.91 (no sharp cut-off); inconclusive means no clear call, values can overlap the other calls; inactive means mostly above about 0.92. The list shows a part of the results.

Assay: chemical genetic growth profiling, strain panel (AID 1159580);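 further: tested at 20 µM; growth read once vehicle control cultures reached saturation at 30 °C; 1 = growth at the plate median or of vehicle wells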
Conditions: S. cerevisiae deletion strains, growth OD

Measured: normalized growth

N#Cc1c(Cl)cccc1Cl
inactive: locus YAL013W, strain DEP1, stronger effect = lower value 1.01 | locus YAL021C, strain ccr4, stronger effect = lower value 1.01 | locus YAL026C, strain drs2, stronger effect = lower value 0.988 | locus YAL030W, strain snc1, stronger effect = lower value 0.979 | locus YBL061C, strain skt5, stronger effect = lower value 0.979 | locus YBR009C, strain hhf1, stronger effect = lower value 0.959 | locus YBR021W, strain FUR4, stronger effect = lower value 1.02 | locus YBR023C, strain chs3, stronger effect = lower value 0.981 | locus YBR171W, strain sec66, stronger effect = lower value 0.982 | locus YBR229C, strain ROT2, stronger effect = lower value 1.01 | locus YBR231C, strain swc5, stronger effect = lower value 0.98 | locus YBR279W, strain paf1, stronger effect = lower value 0.983 | locus YCL011C, strain gbp2, stronger effect = lower value 0.954 | locus YCL016C, strain dcc1, stronger effect = lower value 0.983 | locus YCL029C, strain bik1, stronger effect = lower value 1.01 | locus YCL069W, strain vba3, stronger effect = lower value 0.98 | locus YCR088W, strain abp1, stronger effect = lower value 0.985 | locus YDL005C, strain med2, stronger effect = lower value 0.977 | locus YDL035C, strain GPR1, stronger effect = lower value 1.01 | locus YDL040C, strain nat1, stronger effect = lower value 0.991 | locus YDL074C, strain BRE1, stronger effect = lower value 1.03 | locus YDL101C, strain DUN1, stronger effect = lower value 1.01 | locus YDL134C, strain PPH21, stronger effect = lower value 1 | locus YDL185W, strain tfp1, stronger effect = lower value 1.01 | locus YDL192W, strain arf1, stronger effect = lower value 1.01 | locus YDR001C, strain nth1, stronger effect = lower value 0.977 | locus YDR069C, strain doa4, stronger effect = lower value 0.983 | locus YDR101C, strain arx1, stronger effect = lower value 1.01 | locus YDR137W, strain rgp1, stronger effect = lower value 1.01 | locus YDR150W, strain NUM1, stronger effect = lower value 1.01 | locus YDR159W, strain sac3, stronger effect = lower value 0.995 | locus YDR162C, strain NBP2, stronger effect = lower value 1.01 | locus YDR195W, strain ref2 0.991 | locus YDR297W, strain sur2, stronger effect = lower value 0.972 | locus YDR318W, strain mcm21, stronger effect = lower value 1.01 | locus YDR334W, strain swr1, stronger effect = lower value 0.952 | locus YDR335W, strain msn5, stronger effect = lower value 0.977 | locus YDR388W, stronger effect = lower value 1.01 | locus YDR392W, strain spt3, stronger effect = lower value 1 | locus YDR502C, strain sam2, stronger effect = lower value 1.01 | locus YEL003W, strain gim4, stronger effect = lower value 0.969 | locus YEL037C, strain rad23, stronger effect = lower value 0.981 | locus YEL061C, strain CIN8 (second series), stronger effect = lower value 0.98 | locus YEL061C, strain CIN8, stronger effect = lower value 1.01 | locus YER015W, strain faa2, stronger effect = lower value 0.98 | locus YER016W, strain bim1, stronger effect = lower value 0.979 | locus YER110C, stronger effect = lower value 1 | locus YER111C, strain swi4, stronger effect = lower value 0.965 | locus YER155C, strain BEM2 (second series), stronger effect = lower value 0.975 | locus YER155C, strain BEM2, stronger effect = lower value 1.01 | locus YER167W, strain BCK2, stronger effect = lower value 1.01 | locus YFR010W, strain ubp6, stronger effect = lower value 0.98 | locus YGL078C, strain dbp3, stronger effect = lower value 1.01 | locus YGL086W, strain mad1, stronger effect = lower value 1.01 | locus YGL167C, strain pmr1, stronger effect = lower value 0.978 | locus YGL173C, strain kem1, stronger effect = lower value 0.99 | locus YGL227W, strain vid30, stronger effect = lower value 0.974 | locus YGL240W, strain doc1, stronger effect = lower value 0.965 | locus YGL248W, strain PDE1, stronger effect = lower value 1 | locus YGL253W, strain hxk2, stronger effect = lower value 0.987 | locus YGR078C, strain PAC10, stronger effect = lower value 1.01 | locus YGR135W, strain pre9, stronger effect = lower value 1.01 | locus YGR229C, strain SMI1, stronger effect = lower value 1.02 | locus YGR252W, strain gcn5, stronger effect = lower value 1.09 | locus YHR013C, strain ard1, stronger effect = lower value 1.02 | locus YHR027C, strain rpn1, stronger effect = lower value 0.977 | locus YHR030C, strain SLT2, stronger effect = lower value 1.02 and 0.941 | locus YHR079C, strain IRE1 (second series), stronger effect = lower value 1.01 | locus YHR079C, strain IRE1, stronger effect = lower value 0.965 | locus YHR094C, strain hxt1, stronger effect = lower value 1.01 | locus YHR129C, strain ARP1, stronger effect = lower value 1.01 | locus YHR142W, strain chs7, stronger effect = lower value 0.976 | locus YHR200W, strain rpn10, stronger effect = lower value 1.01 | locus YIL066C, strain RNR3, stronger effect = lower value 1.04 | locus YIL073C, strain SPO22, stronger effect = lower value 1.03 | locus YIL125W, strain kgd1, stronger effect = lower value 1.01 | locus YIR030C, strain dcg1, stronger effect = lower value 1.02 | locus YJL092W, strain hpr5, stronger effect = lower value 0.976 | locus YJL095W, strain BCK1 (second series), stronger effect = lower value 0.997 | locus YJL095W, strain BCK1, stronger effect = lower value 0.999 and 0.941 | locus YJL115W, strain asf1, stronger effect = lower value 0.959 | locus YJL129C, strain trk1, stronger effect = lower value 0.976 | locus YJL134W, strain LCB3, stronger effect = lower value 1.01 | locus YJL154C, strain vps35, stronger effect = lower value 0.978 | locus YJL164C, strain tpk1, stronger effect = lower value 0.996 | locus YJL166W, strain qcr8, stronger effect = lower value 0.978 | locus YJL168C, strain set2, stronger effect = lower value 1.01 | locus YJL187C, strain SWE1 (second series), stronger effect = lower value 1.01 | locus YJL187C, strain SWE1, stronger effect = lower value 0.988 | locus YJR043C, strain POL32, stronger effect = lower value 1.02 | locus YJR066W, strain TOR1, stronger effect = lower value 0.936
